Test results reported in ChEMBL document CHEMBL2218924, “A broad activity screen in support of a chemogenomic map for kinase signalling research and drug discovery” (Biochem J, 2013).

molecular target: Protein-tyrosine kinase 2-beta (Homo sapiens) (UniProt Q14289); conditions: at 10 µM
Sequence (Q14289 whole entry, looked up): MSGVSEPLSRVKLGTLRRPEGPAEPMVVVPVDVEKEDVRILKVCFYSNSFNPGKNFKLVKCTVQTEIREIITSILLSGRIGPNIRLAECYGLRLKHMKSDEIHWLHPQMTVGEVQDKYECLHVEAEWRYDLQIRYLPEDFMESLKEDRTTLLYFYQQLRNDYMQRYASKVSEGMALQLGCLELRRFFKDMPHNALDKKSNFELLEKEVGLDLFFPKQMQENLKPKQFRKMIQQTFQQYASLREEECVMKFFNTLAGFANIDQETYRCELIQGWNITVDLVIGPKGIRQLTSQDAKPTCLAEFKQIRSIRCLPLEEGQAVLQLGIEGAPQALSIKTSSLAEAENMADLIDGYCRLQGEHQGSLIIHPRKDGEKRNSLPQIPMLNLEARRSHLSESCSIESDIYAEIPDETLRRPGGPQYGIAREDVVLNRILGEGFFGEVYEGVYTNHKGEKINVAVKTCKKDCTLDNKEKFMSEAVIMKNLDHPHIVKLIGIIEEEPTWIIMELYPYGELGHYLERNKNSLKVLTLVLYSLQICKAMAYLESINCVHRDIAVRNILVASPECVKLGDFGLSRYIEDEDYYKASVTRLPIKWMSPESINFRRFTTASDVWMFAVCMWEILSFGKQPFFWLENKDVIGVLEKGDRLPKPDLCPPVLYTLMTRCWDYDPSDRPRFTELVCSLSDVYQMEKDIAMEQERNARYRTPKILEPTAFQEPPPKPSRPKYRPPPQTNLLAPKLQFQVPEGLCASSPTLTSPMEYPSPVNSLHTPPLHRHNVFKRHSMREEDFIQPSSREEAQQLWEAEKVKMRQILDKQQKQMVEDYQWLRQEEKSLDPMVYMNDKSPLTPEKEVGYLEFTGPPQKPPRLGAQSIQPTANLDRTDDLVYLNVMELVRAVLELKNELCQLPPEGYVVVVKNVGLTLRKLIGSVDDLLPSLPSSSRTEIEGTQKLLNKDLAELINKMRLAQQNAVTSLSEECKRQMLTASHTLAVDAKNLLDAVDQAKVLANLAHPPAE

| SMILES | residual activity [%] |
| --- | --- |
| N#C/C(=C\c1ccc(O)c(O)c1)C(=O)NCc1ccccc1 | 101 |
| O=C(Nc1ccc(Cl)cc1)c1ccccc1NCc1ccncc1 | 74 |
| O=C1NC(=O)C(c2cn(CCCO)c3ncccc23)=C1c1cnccn1 | 79 |
| COc1ccc2c(c1)c(C1=C(c3c[nH]c4ccccc34)C(=O)NC1=O)cn2CCCN(C)C | 32 |
| Nc1nc(Nc2ccc(S(N)(=O)=O)cc2)nn1C(=O)c1c(F)cccc1F | 14 |
| CCCCc1c(-c2ccc(OC)cc2)[nH]c2nccnc12 | 32 |
| CCN(CC)CCNC(=O)c1c(C)[nH]c(/C=C2\C(=O)Nc3ccc(Cl)cc32)c1C | 3 |
| Cn1c2ccccc2c2c3c(c4c5ccccc5n(CCC#N)c4c21)CNC3=O | 4 |
| NCCNc1ncc(C(N)=O)c(Nc2cccc(C(F)(F)F)c2)n1 | 3 |
| O=C1NC(=O)C(c2cn(CCCn3ccnc3)c3ccccc23)=C1Nc1ccccc1 | 81 |
| O=C1NC(=O)C(c2c[nH]c3ccccc23)=C1c1c[nH]c2ccccc12 | 28 |
| N#C/C(=C1/Nc2ccccc2S1)c1ccnc(NCCc2cccnc2)n1 | 58 |
| O=C(Nc1nc2ccccc2n1CCN1CCOCC1)c1cccc([N+](=O)[O-])c1 | 86 |
| COc1cc2c(cc1OC)-c1n[nH]c(Nc3cccc(F)c3)c1C2 | 32 |
| O=C1Nc2ccccc2/C1=C\c1c(Cl)[nH]c2ccccc12 | 65 |
| O=C(c1cc2cc(O)ccc2[nH]1)c1cc2cc(O)ccc2[nH]1 | 20 |
| COc1cc2nccc(Oc3ccc(NC(=O)Nc4cc(C)on4)c(Cl)c3)c2cc1OC | 8 |
| c1ccc(-c2cnc(Nc3ccc(OCCN4CCCC4)cc3)s2)cc1 | 43 |
| Oc1cccc(-c2nc(N3CCOCC3)c3oc4ncccc4c3n2)c1 | 95 |
| COc1ccc(CNC(=O)Nc2ncc([N+](=O)[O-])s2)cc1 | 77 |

molecular target: Receptor-interacting serine/threonine-protein kinase 2 (Homo sapiens) (UniProt O43353); conditions: at 1 µM
Sequence (O43353 whole entry): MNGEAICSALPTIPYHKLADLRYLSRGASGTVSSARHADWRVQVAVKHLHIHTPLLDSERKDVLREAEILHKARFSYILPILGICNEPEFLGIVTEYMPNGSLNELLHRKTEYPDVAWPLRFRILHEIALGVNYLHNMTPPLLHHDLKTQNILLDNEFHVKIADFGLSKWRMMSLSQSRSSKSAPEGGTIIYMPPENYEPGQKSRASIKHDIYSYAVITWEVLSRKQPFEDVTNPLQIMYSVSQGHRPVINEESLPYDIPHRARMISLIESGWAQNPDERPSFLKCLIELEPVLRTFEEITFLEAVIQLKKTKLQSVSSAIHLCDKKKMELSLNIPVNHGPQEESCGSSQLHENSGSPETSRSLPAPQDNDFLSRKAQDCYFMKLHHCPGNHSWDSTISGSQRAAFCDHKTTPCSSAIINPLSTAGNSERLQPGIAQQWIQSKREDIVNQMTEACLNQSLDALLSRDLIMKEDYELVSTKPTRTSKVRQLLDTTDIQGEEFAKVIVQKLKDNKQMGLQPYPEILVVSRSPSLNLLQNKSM

| SMILES | residual activity [%] |
| --- | --- |
| O=C1NC(=O)C(c2cn(CCCO)c3ncccc23)=C1c1cnccn1 | 94 |
| Nc1nc(Nc2ccc(S(N)(=O)=O)cc2)nn1C(=O)c1c(F)cccc1F | 62 |
| CCCCc1c(-c2ccc(OC)cc2)[nH]c2nccnc12 | 67 |
| CCN(CC)CCNC(=O)c1c(C)[nH]c(/C=C2\C(=O)Nc3ccc(Cl)cc32)c1C | 62 |
| O=C1NC(=O)C(c2cn(CCCn3ccnc3)c3ccccc23)=C1Nc1ccccc1 | 78 |
| COc1cc2c(cc1OC)-c1n[nH]c(Nc3cccc(F)c3)c1C2 | 30 |
| NC(=O)c1ccc(-c2nc(-c3ccc4c(c3)OCCO4)c(-c3ccccn3)[nH]2)cc1 | 55 |
| O=C1Nc2ccccc2/C1=C\c1c(Cl)[nH]c2ccccc12 | 84 |
| O=C(c1cc2cc(O)ccc2[nH]1)c1cc2cc(O)ccc2[nH]1 | 18 |
| COc1cc2nccc(Oc3ccc(NC(=O)Nc4cc(C)on4)c(Cl)c3)c2cc1OC | 21 |
| O=c1c(-c2ccc(F)cc2)c(-c2ccncc2)[nH]n1-c1ccc(Cl)cc1 | 47 |
| c1ccc(-c2cnc(Nc3ccc(OCCN4CCCC4)cc3)s2)cc1 | 43 |
| Oc1cccc(-c2nc(N3CCOCC3)c3oc4ncccc4c3n2)c1 | 89 |
| Nc1nccc(-c2c(-c3ccc(F)cc3)ncn2C2CCNCC2)n1 | 43 |
| CCN1/C(=C/C(C)=O)Sc2ccc(OC)cc21 | 71 |
| COc1ccc(CNC(=O)Nc2ncc([N+](=O)[O-])s2)cc1 | 79 |

molecular target: Receptor-interacting serine/threonine-protein kinase 2 (Homo sapiens) (UniProt O43353); conditions: at 10 µM

| SMILES | residual activity [%] |
| --- | --- |
| O=C(Nc1ccc(Cl)cc1)c1ccccc1NCc1ccncc1 | 78 |
| O=C1NC(=O)C(c2cn(CCCO)c3ncccc23)=C1c1cnccn1 | 87 |
| COc1ccc2c(c1)c(C1=C(c3c[nH]c4ccccc34)C(=O)NC1=O)cn2CCCN(C)C | 64 |
| Nc1nc(Nc2ccc(S(N)(=O)=O)cc2)nn1C(=O)c1c(F)cccc1F | 41 |
| CCCCc1c(-c2ccc(OC)cc2)[nH]c2nccnc12 | 82 |
| CCN(CC)CCNC(=O)c1c(C)[nH]c(/C=C2\C(=O)Nc3ccc(Cl)cc32)c1C | 27 |
| O=C1NC(=O)C(c2cn(CCCn3ccnc3)c3ccccc23)=C1Nc1ccccc1 | 77 |
| O=C1NC(=O)C(c2c[nH]c3ccccc23)=C1c1c[nH]c2ccccc12 | 74 |
| COc1cc2c(cc1OC)-c1n[nH]c(Nc3cccc(F)c3)c1C2 | 17 |
| NC(=O)c1ccc(-c2nc(-c3ccc4c(c3)OCCO4)c(-c3ccccn3)[nH]2)cc1 | 18 |
| O=C1Nc2ccccc2/C1=C\c1c(Cl)[nH]c2ccccc12 | 60 |
| O=c1cc(N2CCOCC2)oc2c(-c3ccccc3)cccc12 | 74 |
| O=C(c1cc2cc(O)ccc2[nH]1)c1cc2cc(O)ccc2[nH]1 | 6 |
| O=c1c(-c2ccc(F)cc2)c(-c2ccncc2)[nH]n1-c1ccc(Cl)cc1 | 19 |
| c1ccc(-c2cnc(Nc3ccc(OCCN4CCCC4)cc3)s2)cc1 | 17 |
| Oc1cccc(-c2nc(N3CCOCC3)c3oc4ncccc4c3n2)c1 | 86 |
| Nc1nccc(-c2c(-c3ccc(F)cc3)ncn2C2CCNCC2)n1 | 16 |
| CCN1/C(=C/C(C)=O)Sc2ccc(OC)cc21 | 60 |
| COc1ccc(CNC(=O)Nc2ncc([N+](=O)[O-])s2)cc1 | 81 |
